From the supplement of paper PMC4894684
Structures can show the parent of a compound that is named as a salt. ± gives the standard deviation of the averaged measurements.

What follows are compounds tested on Toxoplasma gondii RH (in HFF) (assay: parasite growth relative to the screen mean (all compounds = 100%); higher = less inhibition of parasite growth). Details: 5 µM; 72 h; oxygen 21 %.
How it was run: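 Library compounds (10 mM DMSO stocks) were pin-transferred to 5 µM final onto confluent human foreskin fibroblasts in 96-well plates, then infected within 2 h with RH β-Gal–GFP Toxoplasma (MOI 1:5) and grown 72 h at 21% O2. Parasite number came from a CPRG β-Gal assay against in-plate standard curves. Growth is expressed relative to the screen mean (all compounds = 100%), averaged over two screens. Uninfected host-cell viability was checked by CellTiter-Blue.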
Compound Fc1ccc(-c2nc3n(c2-c2ccncc2)CCS3)cc1 has a parasite growth of under 0%.
For Nc1nc(F)nc2c1ncn2[C@@H]1O[C@H](CO)[C@@H](O)[C@@H]1O [Fludarabine], the parasite growth was 102 ± 10%.
Work on COC(=O)c1sccc1S(=O)(=O)Nc1ccc(Nc2ccccc2)cc1OC yielded a parasite growth of 64 ± 25%.
For CC1(C)CCC(C)(C)c2cc(C(=O)Nc3ccc(C(=O)O)cc3)ccc21, the parasite growth was 113 ± 4.7%.
Work on COc1cc(-c2ccc(=O)[nH]n2)ccc1OC(F)F [Zardaverine] yielded a parasite growth of 103 ± 8.7%.
With O=C(O)c1ccc(-c2c[nH]c3ncc(-c4ccccc4)cc23)cc1C1CCCC1 the parasite growth was 46.2 ± 9.6%.
With O=C1NN(C(=O)Nc2ccc(Br)cc2)[C@@H](c2ccccc2)[C@@H]1c1ccccc1 the parasite growth was 124.5 ± 1.1%.
CCC(C)(C)C(=O)O[C@H]1C[C@@H](C)C=C2C=C[C@H](C)[C@H](CC[C@@H]3C[C@@H](O)CC(=O)O3)[C@H]21 [Simvastatin] showed a parasite growth of 110 ± 18%.
CN(CCc1ccc(Cl)c(Cl)c1)CC(O)COc1ccc(NS(C)(=O)=O)cc1 (centres undefined) gave a parasite growth of 58.1 ± 4.3%.
COc1ccc(C(=O)Nc2sc3c(c2C(N)=O)CCCC3)cc1OC showed a parasite growth of 112 ± 5.8%.
Work on CC1=C(/C=C/C(=C/C=C/C(C)=C/C(=O)O)c2ccc(C)cc2)C(C)(C)CCC1 yielded a parasite growth of 94.1 ± 23%.
O=C(Nc1ccc([N+](=O)[O-])cc1O)Nc1ccccc1Br was tested, and the parasite growth was 107 ± 21%.
In the case of CCCCCCNC(=O)Nc1ccc(S(=O)(=O)Nc2ccc(CCNC[C@H](O)COc3ccc(O)cc3)cc2)cc1, the parasite growth is reported as 170 ± 26%.
C[C@@H](NCc1cc(Br)cc2[nH]c(=O)c(=O)[nH]c12)P(=O)(O)O gave a parasite growth of 109 ± 3.7%.
CCSC(=N)N [EIT hydrobromide] gave a parasite growth of 166 ± 23%.
Compound O=C(O)Cc1cccc(OCCCN(Cc2cccc(C(F)(F)F)c2Cl)CC(c2ccccc2)c2ccccc2)c1 [GW 3965 hydrochloride] has a parasite growth of 105 ± 15%.
In the case of Cc1ccc(S(=O)(=O)/C=C/C#N)cc1, the parasite growth is reported as 135 ± 27%.
CCCCCCCCCCC(C)(C)C(=O)Nc1c(OC)cc(OC)cc1OC gave a parasite growth of 27.8 ± 5.4%.
Nc1nc(Nc2ccccc2)nc2c1ncn2[C@@H]1O[C@H](CO)[C@@H](O)[C@H]1O showed a parasite growth of 123 ± 7.1%.
COc1ccc([C@@H]2Sc3ccccc3N(CCN(C)C)C(=O)[C@@H]2OC(C)=O)cc1 [Diltiazem hydrochloride] was tested, and the parasite growth was 94.4 ± 43%.
With CCc1cc(C(C)=O)c(O)cc1OCCCCCC(C)(C)c1nn[nH]n1 the parasite growth was 111 ± 4.1%.
In the case of CCOC(=O)C1=C(C)NC(C)=C(C(=O)OC)C1c1cccc([N+](=O)[O-])c1 (centres undefined) [Nitrendipine], the parasite growth is reported as 118 ± 5.5%.
For CCC(=O)NC1Cc2ccccc2C(c2ccccc2)C1 (centres undefined), the parasite growth was 73.8 ± 18%.
O=C(NCCNCC(O)COc1ccc(O)cc1)N1CCOCC1 (centres undefined) [Xamoterol hemifumarate] was tested, and the parasite growth was 117 ± 12%.
With CCOC(=O)c1ncc2[nH]c3cccc(OC(C)C)c3c2c1C the parasite growth was 101 ± 26%.
CCCCC#Cc1nc(NC)c2ncn([C@@H]3O[C@H](CO)[C@@H](O)[C@H]3O)c2n1 was tested, and the parasite growth was 143 ± 8.2%.
O=C(O)CCc1ccc(NCc2cccc(Oc3ccccc3)c2)cc1 was tested, and the parasite growth was 198 ± 12%.
For N#CC(=C(/N)Sc1ccccc1N)/C(C#N)=C(/N)Sc1ccccc1N, the parasite growth was 197 ± 14%.
Compound CN1C(=O)C(Cc2c[nH]c3ccccc23)NC1=S (centres undefined) [Necrostatin-1] has a parasite growth of 186 ± 6.6%.
Cc1cccc(C)c1NC(=O)C[N+](C)(C)C showed a parasite growth of 123 ± 18%.
Compound Cc1nc2c(O)cccc2c(=O)[nH]1 has a parasite growth of 122 ± 24%.
CN(C(=O)c1c(O)c2ccccc2n(C)c1=O)c1ccccc1 [Linomide] gave a parasite growth of 135 ± 4.5%.
Nc1c(S(=O)(=O)O)cc(Nc2cccc3ccccc23)c2c1C(=O)c1ccccc1C2=O gave a parasite growth of 172 ± 11%.
Compound CC(C)n1nnc2cc(C(=O)O)ccc21 has a parasite growth of 81.9 ± 22%.
CN(C)CCCSc1ccccc1NC(=O)/C=C/c1ccccc1 [Cinanserin hydrochloride] gave a parasite growth of 120 ± 9.6%.
Compound O=c1cc(-c2cccc3c2Sc2ccccc2S3)oc(N2CCOCC2)c1 has a parasite growth of 112 ± 15%.
CCCCNc1c(C(=O)OCC)c(C)nc2c1cnn2CC [Tracazolate hydrochloride] gave a parasite growth of 109 ± 5.9%.
Work on O=C(Nc1ccncc1)c1cc([N+](=O)[O-])ccc1Cl yielded a parasite growth of under 0%.
Work on COc1ccc(S(=O)(=O)N2c3ccc(Cl)cc3[C@](O)(c3ccccc3Cl)[C@@H]2C(=O)N2CCC[C@H]2C(N)=O)cc1OC yielded a parasite growth of 144 ± 26%.
